# Laboratory results taken from PubChem BioAssay (NCI).
# About 83,000 compounds went through this panel and 20% of them were active in at least one assay; those are over-represented in the sample as a whole.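 Percent growth is the endpoint: 0 to 100 indicates growth inhibition (40 means 60% inhibition), 0 means no net growth, and negative values indicate cell death.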 Unmarked numbers belong to inactive results. Activity calls are given as the source filed them. How the source made its calls: active means growth percent below 10; inactive means the rest.
# Tests used:
# Test in all cases: NCI-60 one-dose screen, 48 h (100 = growth as untreated, 0 = no growth, -100 = all killed)
# Conditions in all cases: 10 µM unless noted
# SK-MEL-2 melanoma = system: SK-MEL-2 melanoma
# EKVX NSCLC = system: EKVX NSCLC
# SN12C renal = system: SN12C renal
# UO-31 renal = system: UO-31 renal
# TK-10 renal = system: TK-10 renal
# ACHN renal = system: ACHN renal
# CAKI-1 renal = system: CAKI-1 renal
# A498 renal = system: A498 renal
# CCRF-CEM leukemia = system: CCRF-CEM leukemia
# MOLT-4 leukemia = system: MOLT-4 leukemia
# SR leukemia = system: SR leukemia
# OVCAR-8 ovarian = system: OVCAR-8 ovarian
# OVCAR-5 ovarian = system: OVCAR-5 ovarian
# OVCAR-4 ovarian = system: OVCAR-4 ovarian
# SK-OV-3 ovarian = system: SK-OV-3 ovarian
# IGROV1 ovarian = system: IGROV1 ovarian
# OVCAR-3 ovarian = system: OVCAR-3 ovarian
# HS 578T breast = system: HS 578T breast
# NCI/ADR-RES ovarian = system: NCI/ADR-RES ovarian
# RPMI-8226 leukemia = system: RPMI-8226 leukemia
SMILES,growth (SK-MEL-2 melanoma),growth (EKVX NSCLC),growth (SN12C renal),growth (UO-31 renal),growth (TK-10 renal),growth (ACHN renal),growth (CAKI-1 renal),growth (A498 renal),growth (CCRF-CEM leukemia),growth (MOLT-4 leukemia),growth (SR leukemia),growth (OVCAR-8 ovarian),growth (OVCAR-5 ovarian),growth (OVCAR-4 ovarian),growth (SK-OV-3 ovarian),growth (IGROV1 ovarian),growth (OVCAR-3 ovarian),growth (HS 578T breast),growth (NCI/ADR-RES ovarian),growth (RPMI-8226 leukemia)
CC1=C(SCCC(=O)OC(C[Se]C2=C(C)C(=O)c3ccccc3C2=O)C(=O)NC(C)(C)C)C(=O)c2ccccc2C1=O (stereo unspecified),2.5% (active),-71.2% (active),-64.4% (active),-41.2% (active),-94.3% (active),-78.3% (active),-56.4% (active),-40.6% (active),-23% (active),13.1%,18.7%,-79.4% (active),-68.9% (active),-91.5% (active),-100% (active),-27.9% (active),-97.6% (active),-21.3% (active),-68.6% (active),–
Cc1ccc(/C=N\NC(=O)c2[nH]c3ccc(F)cc3c2-c2ccccc2)cc1,23.2%,38%,41.5%,32.1%,72.5%,38.5%,1.21% (active),19%,18.4%,28.2%,19.7%,16.6%,62.5%,46.8%,20.4%,91.4%,-32.3% (active),16.7%,–,–
COc1cc(/C=C2\C(=O)Nc3ccc(Br)cc32)cc(OC)c1OC,84%,72.2%,80.9%,54.7%,82.5%,79.1%,42.1%,55.7%,72.8%,63.6%,16.3%,–,96.8%,71.8%,88.3%,43%,60.3%,63%,42.7%,52.2%
COc1ccc(OC)c(/C=C2\Oc3cc(OCCN4CCC(Cc5ccccc5)CC4)ccc3C2=O)c1,105%,75.6%,80.8%,53.8%,97.7%,99.7%,61.4%,88.6%,75.6%,62.4%,2.46% (active),78%,92.1%,93.8%,93.3%,76.2%,89.8%,82.2%,80.2%,–
Cc1[nH]c(C(=O)Nc2ccc(C(=O)N3CCNCC3)cc2OC(C)C)c(Cl)c1Cl,106%,82.8%,80.1%,47.9%,79.2%,67.7%,48.8%,64.4%,27.7%,54.1%,-34.3% (active),87.1%,90.3%,81.9%,89.3%,69.5%,71.4%,73%,80.5%,–
O=C(N/N=C/[C@@H](O)[C@H](O)[C@H](O)CO)c1ccc(NC(=O)c2cccnc2)cc1,120%,100%,97.1%,82.9%,106%,101%,96.1%,102%,98.5%,113%,95.7%,105%,103%,114%,99.1%,109%,112%,104%,112%,–
CCCC1CCC(O)(C(C)(O)C(=O)NC2C(=O)N3NCCCC3C(=O)N(O)C(C)C(=O)N3NCCCC3C(=O)N3NCC(O)CC3C(=O)NC(C)C(=O)OC2C(C)C)OC1CC (stereo unspecified),-43.7% (active),-63.4% (active),-67.9% (active),0.226% (active),-85.3% (active),-68.1% (active),-82.6% (active),-95.5% (active),-84.5% (active),-82.7% (active),-87.6% (active),-71.8% (active),-98.4% (active),-81% (active),-96.3% (active),-40% (active),-89.9% (active),-78.1% (active),-76.7% (active),–
O=[N+]([O-])c1ccccc1NCSc1ccc(Cl)cc1,114%,104%,72%,68.3%,101%,104%,95.3%,86%,25%,49.7%,65%,95.5%,114%,108%,109%,123%,109%,99.7%,–,–
CCCCCCn1c(-c2ccc(C(=O)O/N=C(\N)c3ccc(OC)cc3)cc2)nc(-c2ccccc2)c1-c1ccccc1,47.3%,-75.6% (active),-70.3% (active),-86.4% (active),-73.6% (active),-91.5% (active),-64.5% (active),4.08% (active),-35% (active),-35.7% (active),-37.5% (active),1.03% (active),25.5%,7.82% (active),77.9%,-68.1% (active),18%,-20.4% (active),-36.9% (active),–
C(=N/Nc1ncnc2nc[nH]c12)/c1ccccn1,71.5%,24.9%,36.6%,3.16% (active),56.1%,23.4%,-25.4% (active),55%,23.7%,22.2%,25.7%,28.5%,50.8%,31.9%,28.9%,-8.74% (active),51%,64.1%,–,–
CCC(=O)Nc1ccc(-c2nc(-c3cccc(OC)c3)c(-c3ccnc(Br)c3)[nH]2)cc1,70.2%,64.6%,68.3%,53.9%,90.4%,60.3%,57.1%,50.5%,37.1%,44.6%,25.3%,58.2%,87%,46.8%,101%,81%,65.4%,39.2%,67.9%,–
O=C1CN(CCN2CC(=O)N(Cc3ccccc3)C(=O)C2)CC(=O)N1Cc1ccccc1,106%,99.2%,98.6%,76.3%,111%,106%,92.8%,89.7%,94.3%,92.3%,108%,–,109%,106%,113%,109%,109%,96.7%,103%,99.5%
COc1ccc(/C=C2\Oc3cc(OCCN4CCC(Cc5ccccc5)CC4)ccc3C2=O)cc1OC,104%,70.4%,65.6%,51.9%,95.3%,96.8%,74.2%,69.7%,55.9%,46.7%,-1.05% (active),39.1%,93.4%,79.3%,87.8%,82.1%,87%,74.6%,70.9%,–
O=c1cc(SCc2ccccc2)nc[nH]1,111%,94.9%,120%,103%,108%,108%,85.6%,113%,98.5%,89.4%,127%,117%,93.5%,117%,114%,111%,114%,119%,101%,–
COc1ccc2nc(NCCCNCCO)c3sc4ccc(F)cc4c(=O)c3c2c1,89%,61.1%,58.6%,38.4%,69.3%,39.5%,7.45% (active),25.9%,-20.8% (active),-10.4% (active),-35.1% (active),6.89% (active),81.7%,-54.3% (active),90.1%,41.3%,-64.6% (active),63.5%,30.3%,–
CCOC(=O)C1=C(N)Oc2c(sc3c(CC)cccc23)C1c1ccc(F)cc1 (stereo unspecified),52.1%,64.1%,49.1%,36.2%,99.1%,34.1%,4.96% (active),-3.69% (active),27.6%,64.2%,27.2%,45.2%,56.2%,58.7%,50.6%,29.3%,-6.19% (active),23.9%,32.2%,–
